Measurements as given in PubChem BioAssay AID624498 (National Center for Advancing Translational Sciences (NCATS), 2012).
Calls of active or inactive are those of the source.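 Rule for the calls: active = a band for the stress protein GRP78 appears on a western blot of treated cells; inactive = no band seen on the blot.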

Test: Hit Validation Western Blot Assay for Inducers of ERSR: Assessment of GRP78 Upregulation
Settings: cells, 4-24 h
Excerpt: Primary protein unfolding takes place for many diseases, including diabetes and hypoxia, , and triggers a reaction in the cells called ER stress response (ERSR). ). ERSR is designed as a repair mechanism, but ultimately leads to cell death via apoptosis if conditions triggering protein unfolding persist (1). The molecular clue to ERSR activation is the enhancement of the expression of key molecular chaperones, including the glucose regulated protein (GRP) 78. GRP78 is the main sensor for protein folding and the main actuator of the ERSR. In a collaboration between the Southern Research Institute and the NIH Chemical Genomics Center, a cell based screen was developed that reliably uses GRP78 as a sensor to identify small molecules as inducers of ERSR. In resting conditions, GRP78 binds proteins and acts as a natural repressor. Once unfolded proteins are present in the ER, GRP78 releases some of the repressors and binds to the unfolded proteins. The release of the repressors executes the ERSR program. Using a human glioma cell line in a miniaturized, luminescent format, a high-throughput screen was developed to identify actuators of the ERSR. In this assay, hits identified in the primary ERSR screen were characterized for their effects on wild type GRP78 upregulation using a western blot secondary assay. NIH Chemical Genomics Center [NCGC] […]

| SMILES | outcome |
| --- | --- |
| Cc1noc(C)c1C(=O)N1CCC2(CCCN(C(c3ccccc3)c3ccccc3)C2)CC1 | active; yes |
